Assay [1] is described as follows: ATG_CRE_CIS: Attagene CIS-FACTORIAL HepG2 Assay for human cAMP Responsive Element (CRE) binding protein 3 (AID 2282926). As to conditions: HepG2 CRE cis-reporter, Attagene multiplexed mRNA; actives raise or lower the signal. Put shortly:
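Multiplexed transcription-unit reporters transfected into HepG2; 24 h dosing; RT-PCR/capillary electrophoresis fluorescence read-out; bidirectional fit vs DMSO.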

The target in assay [2] is CCAAT/enhancer-binding protein beta (Homo sapiens) (UniProt P17676). As to the kind of experiment: ATG_C_EBP_CIS: Attagene CIS-FACTORIAL HepG2 Assay for human CCAAT/Enhancer Binding Protein (C/EBP) beta (AID 2282927). As to conditions: HepG2 Attagene cis-factorial transcription factor reporter; actives raise or lower the signal. Put shortly: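 Transiently transfected HepG2 (MRTU library, endogenous TF-driven promoters); 24 h dosing; total RNA → oligo(dT) RT → PCR → 6-FAM primer extension → HpaI digest → CE; fit bidirectionally vs DMSO.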
CCAAT/enhancer-binding protein beta (Homo sapiens), sequence (P17676 whole entry, looked up): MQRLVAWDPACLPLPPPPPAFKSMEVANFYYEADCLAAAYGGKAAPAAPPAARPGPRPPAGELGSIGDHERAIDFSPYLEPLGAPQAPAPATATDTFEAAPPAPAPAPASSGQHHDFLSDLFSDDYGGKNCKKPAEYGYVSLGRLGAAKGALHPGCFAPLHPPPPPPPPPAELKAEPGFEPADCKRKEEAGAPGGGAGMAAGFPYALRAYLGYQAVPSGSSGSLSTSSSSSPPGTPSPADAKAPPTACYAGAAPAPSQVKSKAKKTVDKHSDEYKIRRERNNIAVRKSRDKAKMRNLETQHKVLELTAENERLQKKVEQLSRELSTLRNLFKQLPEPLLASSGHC

The nature of assay [3]: ATG_CMV_CIS: Attagene CIS-FACTORIAL HepG2 Assay for human CMV (Internal Marker) (AID 2282928).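 Note: endpoint acts as a background internal control marker rather than a target.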 The note with it: HepG2 CMV promoter reporter, transcription factor profiling; actives raise or lower the signal. The essentials:
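Cell system: HepG2, transiently transfected multiple reporter units under cis promoters. Exposure: 24 h. Detection: RT-PCR, FAM labeling, HpaI digestion, capillary electrophoresis. Analysis: bidirectional, DMSO baseline.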

Assay [4] can be described thus: ATG_DR4_LXR_CIS: Attagene CIS-FACTORIAL HepG2 Assay for human Liver X Receptor (LXR), DR4 submotif (AID 2282929). The note with it: HepG2 Attagene DR4 cis-reporter, mRNA transcription; actives raise or lower the signal. The essentials: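 Endogenous factor activity at a DR4 cis-element is read as reporter mRNA in transiently transfected HepG2 cells. Exposure lasts 24 h; transcripts are amplified, fluorescently labelled and sized by capillary electrophoresis, with DMSO as baseline.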

Assay [5] concerns the target Aryl hydrocarbon receptor (Homo sapiens) (UniProt P35869). Nature of the assay: ATG_Ahr_CIS: Attagene CIS-FACTORIAL HepG2 Assay for human Aryl Hydrocarbon Receptor (Ahr) (AID 2282930). As to conditions: HepG2 AhR cis-factorial reporter transcription; actives raise or lower the signal. The essentials: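 Read-out: reporter mRNA quantified by RT-PCR with fluorescent primer extension and capillary electrophoresis. Human HepG2 liver cells carried transfected cis-promoter reporter units and were exposed to chemical for 24 h; gain or loss fitted relative to DMSO.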

Assay [6] in a line: ATG_AP_1_CIS: Attagene CIS-FACTORIAL HepG2 Assay for human Activator Protein 1 (AP-1) (AID 2282931). As to conditions: HepG2 Attagene cis-factorial AP-1 reporter mRNA; actives raise or lower the signal. The essentials: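 Fluorescence of labelled PCR fragments separated by capillary electrophoresis gives reporter mRNA levels. HepG2 with transfected cis-regulated reporter units, 24 h exposure; DMSO serves as baseline for bidirectional curve fits.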

Assay [7] is described as follows: ATG_AP_2_CIS: Attagene CIS-FACTORIAL HepG2 Assay for human Activator Protein 2 (AP-2) (AID 2282932). As to conditions: HepG2 AP-2 cis-reporter, Attagene transcription factor profiling; actives raise or lower the signal. Put shortly:
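Multiplexed mRNA reporter assay in HepG2: cis-regulated units report endogenous factor activity after 24 h treatment. Fluorescence from capillary electrophoresis of RT-PCR products gives the signal, with DMSO as baseline.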

The nature of assay [8]: ATG_BRE_CIS: Attagene CIS-FACTORIAL HepG2 Assay for human Bone Morphogenetic Protein (BMP) Response Element (BRE) (AID 2282933). As to conditions: HepG2 BMP response element reporter, Attagene transcription factor profiling; actives raise or lower the signal. Put shortly: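 Endogenous transcription factor activity read in transiently transfected HepG2 cells after 24 h chemical exposure. Bidirectional curve fitting against DMSO; readout is reporter transcript level by RT-PCR with capillary electrophoresis of labelled products.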

Assay [9] has as its target Retinoic acid receptor alpha (Homo sapiens) (UniProt P10276). Nature of the assay: ATG_DR5_RAR_CIS: Attagene CIS-FACTORIAL HepG2 Assay for human Retinoic Acid Receptor Alpha (RARE), DR5 submotif (AID 2282934). The note with it: HepG2 Attagene cis-factorial RARE DR5 reporter, mRNA; actives raise or lower the signal. The essentials:
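Read-out: DR5-driven reporter transcript measured by RT-PCR, 6-FAM primer extension, HpaI digest and capillary electrophoresis. Human HepG2 liver cells carry transiently transfected cis-element reporter constructs; dosing lasts 24 h. Gain or loss of signal fitted against DMSO baseline.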

In assay [10] the target is Transcription factor E2F1 (Homo sapiens) (UniProt Q01094). As to the kind of experiment: ATG_E2F_CIS: Attagene CIS-FACTORIAL HepG2 Assay for human E2F Transcription Factor 1 (AID 2282935). As to conditions: HepG2 Attagene cis-reporter, E2F reporter RNA transcripts; actives raise or lower the signal. The essentials:
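Measures reporter transcript levels via RT-PCR with capillary electrophoresis detection in HepG2 cells harboring cis-regulated reporter units; 24 h post-dose; bidirectional curve fitting with DMSO as baseline.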

The nature of assay [11]: ATG_E_Box_CIS: Attagene CIS-FACTORIAL HepG2 Assay for human Enhancer Box (E-box) (AID 2282936). As to conditions: HepG2 E-box cis-reporter transcription, actives raise or lower the signal. Put shortly: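 First, HepG2 cells receive multiple cis-regulated reporter constructs by transient transfection. Next, chemicals are applied for 24 h. Finally, reporter mRNA is quantified via RT-PCR and capillary electrophoresis, with DMSO as baseline.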

Assay [12] in a line: ATG_M_61_CIS: Attagene CIS-FACTORIAL HepG2 Assay for M61 Transcription Factor (Internal Marker) (AID 2282937). As to conditions: HepG2 Attagene CIS-FACTORIAL M61 internal marker reporter; actives raise or lower the signal. The essentials: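 This endpoint serves as an internal background control within a multiplexed HepG2 cis-reporter panel. Cells are exposed for 24 h; reporter mRNA is amplified, fluorescently labelled and sized by capillary electrophoresis, with DMSO as negative control.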

The nature of assay [13]: ATG_EGR_CIS: Attagene CIS-FACTORIAL HepG2 Assay for human Early Growth Response 1 (EGR1) (AID 2282938). The note with it: HepG2 Attagene CIS-FACTORIAL EGR reporter mRNA; actives raise or lower the signal. The essentials:
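HepG2, transient MRTU transfection (cis promoters), 24 h compound. RNA → RT (oligo-dT) → PCR → 6-FAM labelling → HpaI cut → CE fluorescence. Bidirectional fit, DMSO baseline.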

The nature of assay [14]: ATG_M_19_CIS: Attagene CIS-FACTORIAL HepG2 Assay for M19 Transcription Factor (Internal Marker) (AID 2282939). The note with it: HepG2 Attagene CIS-FACTORIAL M19 internal marker reporter; actives raise or lower the signal. Put shortly: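 Internal marker readout, fitted in both directions against DMSO, from HepG2 cells carrying transfected cis-element reporter constructs; RT-PCR and capillary electrophoresis of reporter mRNA after 24 h exposure.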

A short description of assay [15]: ATG_ERE_CIS: Attagene CIS-FACTORIAL HepG2 Assay for Estrogen Response Element (ERE) (AID 2282940). As to conditions: HepG2 ERE cis-reporter, Attagene RNA transcript; actives raise or lower the signal. Put shortly:
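After 24 h compound treatment, RNA from transfected HepG2 cells was reverse-transcribed, reporter cDNA PCR-amplified, FAM-labelled, HpaI-cut and resolved by capillary electrophoresis. ERE-driven cis reporter transcripts reflect endogenous factors; gain or loss scored against DMSO.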

Assay [16] can be described thus: ATG_Ets_CIS: Attagene CIS-FACTORIAL HepG2 Assay for human Erythroblast Transformation Specific (ETS) (AID 2282941). As to conditions: HepG2 ETS cis-reporter transcription, actives raise or lower the signal. Put shortly: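 After transient cis-reporter transfection, HepG2 cells receive test chemical for 24 h. Reporter mRNA levels, measured by RT-PCR and capillary electrophoresis fluorescence, are analysed bidirectionally relative to the DMSO baseline.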

In assay [17] the target is Hepatocyte nuclear factor 3-beta (Homo sapiens) (UniProt Q9Y261). As to the kind of experiment: ATG_FoxA2_CIS: Attagene CIS-FACTORIAL HepG2 Assay for human Forkhead box A2 (FOXA2) (AID 2282942). The note with it: HepG2 cis-reporter transcription factor activity, 24 h; actives raise or lower the signal. Put shortly: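 Cells: HepG2, transient multiplex reporter transfection. Exposure 24 h. Detection: reporter-specific RT-PCR, fluorescent labelling, restriction digest, capillary electrophoresis. Analysis: bidirectional curve fit, DMSO as negative control.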
Hepatocyte nuclear factor 3-beta (Homo sapiens), sequence (Q9Y261 whole entry, looked up): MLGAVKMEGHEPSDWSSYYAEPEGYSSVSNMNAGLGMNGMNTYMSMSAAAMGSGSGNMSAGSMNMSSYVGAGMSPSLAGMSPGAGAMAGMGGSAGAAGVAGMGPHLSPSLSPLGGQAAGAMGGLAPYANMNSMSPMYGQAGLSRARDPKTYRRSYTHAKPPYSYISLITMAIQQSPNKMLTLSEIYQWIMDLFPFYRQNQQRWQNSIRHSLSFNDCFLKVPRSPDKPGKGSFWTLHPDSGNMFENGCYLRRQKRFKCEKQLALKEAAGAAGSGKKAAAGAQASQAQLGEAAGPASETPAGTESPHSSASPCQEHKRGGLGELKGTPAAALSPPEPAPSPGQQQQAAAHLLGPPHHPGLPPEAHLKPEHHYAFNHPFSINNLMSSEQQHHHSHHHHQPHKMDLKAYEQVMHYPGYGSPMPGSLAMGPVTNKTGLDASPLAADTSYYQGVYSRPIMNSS

Assay [18] is described as follows: ATG_FoxO_CIS: Attagene CIS-FACTORIAL HepG2 Assay for human Forkhead box O (FoxO) (AID 2282943). As to conditions: HepG2 Attagene cis-reporter, FoxO element, mRNA; actives raise or lower the signal. Put shortly: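 Read-out: fluorescence of 6-FAM-labelled reporter cDNA fragments resolved by capillary electrophoresis. Transiently transfected HepG2 cells were dosed for 24 h; activity fitted in both directions relative to DMSO controls.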

Assay [19] can be described thus: ATG_GATA_CIS: Attagene CIS-FACTORIAL HepG2 Assay for human GATA Binding Protein (AID 2282944). As to conditions: HepG2 GATA cis-element reporter, Attagene multiplex mRNA; actives raise or lower the signal. The essentials:
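Reporter transcripts from a GATA cis-regulated unit, among multiplexed reporters in transfected HepG2 cells, were measured by RT-PCR with capillary electrophoresis after 24 h dosing. Induction or loss scored relative to DMSO.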

Assay [20] can be described thus: ATG_GLI_CIS: Attagene CIS-FACTORIAL HepG2 Assay for human Zinc Finger Protein GLI1 (AID 2282945). The note with it: HepG2, Attagene cis-factorial reporter mRNA, GLI element; actives raise or lower the signal. Put shortly:
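Transiently transfected HepG2 cells report endogenous transcription factor activity via cis-element-driven reporter units. After 24 h compound exposure, reporter mRNA was measured by RT-PCR with capillary electrophoresis; bidirectional fitting against DMSO baseline.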

Molecules are shown by their SMILES. Active and inactive are the calls of the source. Rule for the calls: active = hit-call score of the fitted dose curve at least 0.9, where 1 is the maximum; inactive = score below 0.9.

Aryl hydrocarbon receptor (Homo sapiens), sequence (P35869 whole entry, looked up): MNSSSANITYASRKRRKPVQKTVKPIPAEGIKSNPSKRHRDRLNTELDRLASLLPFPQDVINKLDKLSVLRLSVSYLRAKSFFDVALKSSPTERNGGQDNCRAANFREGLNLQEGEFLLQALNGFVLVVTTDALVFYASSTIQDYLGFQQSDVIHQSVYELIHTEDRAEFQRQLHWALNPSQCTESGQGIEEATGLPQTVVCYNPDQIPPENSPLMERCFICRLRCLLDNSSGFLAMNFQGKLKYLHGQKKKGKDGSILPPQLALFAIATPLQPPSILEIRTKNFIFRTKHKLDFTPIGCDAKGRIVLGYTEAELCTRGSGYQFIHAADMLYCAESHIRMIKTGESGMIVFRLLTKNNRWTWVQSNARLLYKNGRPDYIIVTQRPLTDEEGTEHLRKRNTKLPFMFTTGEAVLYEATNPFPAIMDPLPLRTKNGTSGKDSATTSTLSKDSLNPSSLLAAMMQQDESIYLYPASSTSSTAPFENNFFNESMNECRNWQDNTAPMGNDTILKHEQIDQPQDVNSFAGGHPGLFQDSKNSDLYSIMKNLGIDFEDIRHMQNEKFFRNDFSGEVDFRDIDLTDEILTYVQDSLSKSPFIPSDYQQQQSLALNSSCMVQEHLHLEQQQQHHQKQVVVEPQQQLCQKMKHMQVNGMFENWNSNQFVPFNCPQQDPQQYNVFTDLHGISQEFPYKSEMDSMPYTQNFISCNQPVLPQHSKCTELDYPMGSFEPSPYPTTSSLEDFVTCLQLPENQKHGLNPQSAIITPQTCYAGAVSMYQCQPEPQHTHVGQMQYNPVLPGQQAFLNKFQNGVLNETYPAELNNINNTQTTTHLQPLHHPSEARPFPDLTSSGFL
Transcription factor E2F1 (Homo sapiens), sequence (Q01094 whole entry, looked up): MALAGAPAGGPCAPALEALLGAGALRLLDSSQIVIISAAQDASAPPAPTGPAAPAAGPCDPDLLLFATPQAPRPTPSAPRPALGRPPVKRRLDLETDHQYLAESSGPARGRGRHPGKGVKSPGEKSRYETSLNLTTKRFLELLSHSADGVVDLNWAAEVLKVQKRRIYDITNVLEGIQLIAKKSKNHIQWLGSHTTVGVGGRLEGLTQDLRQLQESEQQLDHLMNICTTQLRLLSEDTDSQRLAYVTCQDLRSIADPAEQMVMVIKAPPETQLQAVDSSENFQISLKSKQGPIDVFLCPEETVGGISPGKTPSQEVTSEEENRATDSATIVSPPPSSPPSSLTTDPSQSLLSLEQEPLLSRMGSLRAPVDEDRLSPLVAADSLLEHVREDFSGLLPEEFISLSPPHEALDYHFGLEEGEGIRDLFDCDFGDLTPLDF
Retinoic acid receptor alpha (Homo sapiens), sequence (P10276 whole entry, looked up): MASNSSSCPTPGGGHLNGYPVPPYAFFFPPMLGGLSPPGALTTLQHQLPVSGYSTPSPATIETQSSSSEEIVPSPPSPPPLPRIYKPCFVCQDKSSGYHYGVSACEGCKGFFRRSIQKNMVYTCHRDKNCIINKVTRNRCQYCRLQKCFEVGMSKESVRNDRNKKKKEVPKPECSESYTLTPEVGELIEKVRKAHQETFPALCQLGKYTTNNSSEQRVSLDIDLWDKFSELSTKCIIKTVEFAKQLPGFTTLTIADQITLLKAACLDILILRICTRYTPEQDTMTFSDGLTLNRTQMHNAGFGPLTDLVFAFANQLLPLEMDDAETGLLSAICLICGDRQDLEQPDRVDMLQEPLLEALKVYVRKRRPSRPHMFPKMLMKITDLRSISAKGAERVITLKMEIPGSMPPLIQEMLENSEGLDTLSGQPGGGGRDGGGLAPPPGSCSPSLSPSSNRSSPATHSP

Turning to `CCN(CC)C1CCCCC1`, the compound was called inactive in assay [1], in assay [2], in assay [3], in assay [4], in [5] and in assay [6]. The compound was classed as inactive in [7], in [8], in assay [9], in assay [10], in assay [11] and in assay [12]. Further, the result in assay [13], in assay [14], in [15], in assay [16], in [17] and in assay [18] was inactive. Besides, the call in assay [19] and in assay [20] was inactive.

As a reminder, the AC50 is the midpoint of the concentration-response curve, whichever way the signal moves. Consider `CC1(C)CN=C(NN=C(/C=C/c2ccc(C(F)(F)F)cc2)/C=C/c2ccc(C(F)(F)F)cc2)NC1`, for which the AC50 in assay [1] was 8.42 µM (active); in assay [2], 3.09 µM (active); in assay [4], 8.29 µM (active); in assay [8] it was 16.7 µM (active); in assay [11], 13.7 µM (active); in assay [15] it was 0.303 µM (active). Further, the AC50 in assay [17] is 11.1 µM (active). Also, the compound was classed as inactive in assay [3], in [5], in assay [6], in [7], in assay [9] and in [10]. Besides, the compound was called inactive in assay [13], in assay [14], in assay [16], in [18], in assay [19] and in assay [20].

`CCNc1nc(Cl)nc(NC(C)(C)C)n1`: the call in [1], in [2], in assay [3], in assay [4], in assay [5] and in assay [6] was inactive. Further, the result in [7], in assay [8], in assay [9], in assay [10], in [11] and in assay [12] was inactive. The compound was called inactive in [13], in assay [14], in assay [16], in assay [17], in assay [18] and in [19]. Besides, the compound was called inactive in assay [20]. In [15], the AC50 is 8.92 µM (active).

For the compound `O=C(O)C(F)(F)OC(F)(F)C(F)(F)OC(F)(F)C(=O)O`, the call in assay [1], in assay [2], in [3], in [4], in assay [5] and in assay [6] was inactive. Further, the outcome in assay [7], in assay [8], in [9], in assay [10], in [11] and in assay [13] was inactive. The result in [14], in assay [15], in assay [16], in assay [17], in [18] and in assay [19] was inactive. The call in assay [20] was inactive.

Take `CCOC(=O)c1ccccc1N`: the compound was classed as inactive in [1], in [2], in [3], in assay [4], in assay [5] and in [6]. The compound was classed as inactive in assay [7], in [8], in [9], in assay [10], in assay [11] and in assay [12]. Besides, the compound was called inactive in [13], in [14], in assay [15], in assay [16], in [17] and in assay [18]. For the same compound, the outcome in assay [19] and in assay [20] was inactive.

As for `CC(=O)CCc1ccc2c(c1)OCO2`, the compound was classed as inactive in [1], in [2], in assay [3], in [4], in [5] and in assay [6]. Moreover, the call in [7], in assay [8], in [9], in assay [10], in assay [11] and in assay [12] was inactive. Besides, the outcome in [13], in assay [14], in assay [15], in assay [16], in assay [17] and in assay [18] was inactive. In addition, the compound was called inactive in assay [19] and in [20].

In the case of `Cn1[nH]nnc1=S`, the result in assay [1], in assay [2], in [3], in [4], in assay [5] and in assay [6] was inactive. The compound was classed as inactive in assay [7], in assay [8], in [9], in assay [10], in assay [11] and in assay [12]. Besides, the compound was classed as inactive in assay [13], in [14], in [15], in assay [16], in assay [17] and in [18]. Besides, the outcome in assay [19] and in assay [20] was inactive.

The record behind these values is PubChem BioAssay (EPA / NIEHS).
